Data published in PubChem BioAssay AID1159580 (chemical genetic matrix, 2015).
In all, about 5,500 compounds went through this assay and about 2,000 (36%) were called active. About 18% were inconclusive and are not listed. Cut-off read from the data, not from the text of the source: active = normalized growth mostly below about 0.91 (no sharp cut-off); inconclusive = no clear call, values can overlap the other calls; inactive = mostly above about 0.92. The list shows a part of the results.

Assay: chemical genetic growth profiling, strain panel (AID 1159580);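 note: tested at 20 µM; growth read once vehicle control cultures reached saturation at 30 °C; 1 = growth at the plate median or of vehicle wells; lower values mean less growth of the strain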
Conditions: growth OD
[1] = S. cerevisiae deletion strains, locus YHR030C, strain SLT2, active compounds read low
[2] = S. cerevisiae deletion strains, locus YJL095W, strain BCK1, active compounds read low

Measured: normalized growth

C=Cc1c(C)c2cc3nc(c4c5[nH]c(cc6nc(cc1[nH]2)C(C)=C6CC)c(C)c5C(=O)[C@@H]4C(=O)OC)[C@@H](CCC(=O)OC/C=C(\C)CCCC(C)CCCC(C)CCCC(C)C)[C@@H]3C (some centres undefined)
inactive: [1] 0.987 | S. cerevisiae deletion strains, locus YHR079C, strain IRE1, active compounds read low 0.972 | [2] 0.978 | S. cerevisiae deletion strains, locus YJR066W, strain TOR1, active compounds read low 0.934 | S. cerevisiae deletion strains, locus YLR113W, strain HOG1, active compounds read low 0.957 | S. cerevisiae deletion strains, locus YNL183C, strain NPR1, active compounds read low 0.935 | S. cerevisiae deletion strains, locus YOR231W, strain MKK1, active compounds read low 0.954 | S. cerevisiae deletion strains, locus YPL256C, strain CLN2, active compounds read low 0.965

CCC(C)C(=O)O[C@H]1[C@H](O)C2C(CN3CC(C)CCC3[C@@]2(C)O)C2C[C@]34O[C@]5(O)C(OC(=O)C(C)(O)C(C)O)CC[C@@]3(C)C5C(OC(C)=O)[C@@H](OC(C)=O)C4[C@@]21O (some centres undefined)
inactive: S. cerevisiae deletion strains, locus YAL013W, strain DEP1, active compounds read low 1.01 | S. cerevisiae deletion strains, locus YBR021W, strain FUR4, active compounds read low 0.996 | S. cerevisiae deletion strains, locus YBR229C, strain ROT2, active compounds read low 1 | S. cerevisiae deletion strains, locus YCL029C, strain bik1, active compounds read low 1 | S. cerevisiae deletion strains, locus YDL035C, strain GPR1, active compounds read low 1.02 | S. cerevisiae deletion strains, locus YDL074C, strain BRE1, active compounds read low 1.01 | S. cerevisiae deletion strains, locus YDL101C, strain DUN1, active compounds read low 1.01 | S. cerevisiae deletion strains, locus YDL134C, strain PPH21, active compounds read low 1.01 | S. cerevisiae deletion strains, locus YDL185W, strain tfp1, active compounds read low 0.999 | S. cerevisiae deletion strains, locus YDL192W, strain arf1, active compounds read low 1 | S. cerevisiae deletion strains, locus YDR101C, strain arx1, active compounds read low 0.986 | S. cerevisiae deletion strains, locus YDR150W, strain NUM1, active compounds read low 1.01 | S. cerevisiae deletion strains, locus YDR162C, strain NBP2, active compounds read low 1.01 | S. cerevisiae deletion strains, locus YDR318W, strain mcm21, active compounds read low 0.998 | S. cerevisiae deletion strains, locus YDR388W, active compounds read low 1 | S. cerevisiae deletion strains, locus YDR502C, strain sam2, active compounds read low 0.996 | S. cerevisiae deletion strains, locus YEL061C, strain CIN8, active compounds read low 1.01 | S. cerevisiae deletion strains, locus YER110C, active compounds read low 0.994 | S. cerevisiae deletion strains, locus YER155C, strain BEM2, active compounds read low 1 | S. cerevisiae deletion strains, locus YER167W, strain BCK2, active compounds read low 1.07 | S. cerevisiae deletion strains, locus YGL078C, strain dbp3, active compounds read low 1 | S. cerevisiae deletion strains, locus YGL086W, strain mad1, active compounds read low 1 | S. cerevisiae deletion strains, locus YGL248W, strain PDE1, active compounds read low 1.01 | S. cerevisiae deletion strains, locus YGR078C, strain PAC10, active compounds read low 1.01 | S. cerevisiae deletion strains, locus YGR135W, strain pre9, active compounds read low 0.997 | S. cerevisiae deletion strains, locus YGR229C, strain SMI1, active compounds read low 1.03 | S. cerevisiae deletion strains, locus YGR252W, strain gcn5, active compounds read low 1.01 | [1] 1 | S. cerevisiae deletion strains, locus YHR079C, strain IRE1 (second series), active compounds read low 0.998 | S. cerevisiae deletion strains, locus YHR094C, strain hxt1, active compounds read low 1 | S. cerevisiae deletion strains, locus YHR129C, strain ARP1, active compounds read low 1 | S. cerevisiae deletion strains, locus YHR200W, strain rpn10, active compounds read low 1 | S. cerevisiae deletion strains, locus YIL066C, strain RNR3, active compounds read low 1.01 | S. cerevisiae deletion strains, locus YIL073C, strain SPO22, active compounds read low 1.02 | S. cerevisiae deletion strains, locus YIL125W, strain kgd1, active compounds read low 1.01 | S. cerevisiae deletion strains, locus YIR030C, strain dcg1, active compounds read low 0.991 | [2] 0.994 | S. cerevisiae deletion strains, locus YJL134W, strain LCB3, active compounds read low 1.01 | S. cerevisiae deletion strains, locus YJL168C, strain set2, active compounds read low 1 | S. cerevisiae deletion strains, locus YJL187C, strain SWE1 (second series), active compounds read low 1.01 | S. cerevisiae deletion strains, locus YJR043C, strain POL32, active compounds read low 0.984 | S. cerevisiae deletion strains, locus YJR075W, strain HOC1, active compounds read low 1.01 | S. cerevisiae deletion strains, locus YKL009W, strain mrt4, active compounds read low 1 | S. cerevisiae deletion strains, locus YKL068W, active compounds read low 1.01 | S. cerevisiae deletion strains, locus YKL085W, strain MDH1 (second series), active compounds read low 1 | S. cerevisiae deletion strains, locus YKL085W, strain MDH1, active compounds read low 1 | S. cerevisiae deletion strains, locus YKL190W, strain CNB1, active compounds read low 1.01 | S. cerevisiae deletion strains, locus YKR001C, strain vps1, active compounds read low 0.98 | S. cerevisiae deletion strains, locus YLR039C, strain RIC1, active compounds read low 1 | S. cerevisiae deletion strains, locus YLR058C, strain SHM2, active compounds read low 1.01 | S. cerevisiae deletion strains, locus YLR102C, strain apc9, active compounds read low 1 | S. cerevisiae deletion strains, locus YLR262C, strain YPT6, active compounds read low 0.996 | S. cerevisiae deletion strains, locus YLR268W, strain sec22, active compounds read low 0.981 | S. cerevisiae deletion strains, locus YLR330W, strain CHS5, active compounds read low 1.02 | S. cerevisiae deletion strains, locus YLR342W, strain FKS1 (second series), active compounds read low 1 | S. cerevisiae deletion strains, locus YLR371W, strain rom2, active compounds read low 1 | S. cerevisiae deletion strains, locus YLR418C, strain cdc73, active compounds read low 1 | S. cerevisiae deletion strains, locus YML016C, strain PPZ1, active compounds read low 1 | S. cerevisiae deletion strains, locus YML032C, strain rad52, active compounds read low 0.991 | S. cerevisiae deletion strains, locus YML124C, strain tub3, active compounds read low 0.996 | S. cerevisiae deletion strains, locus YMR078C, strain ctf18, active compounds read low 1.01 | S. cerevisiae deletion strains, locus YMR223W, strain ubp8, active compounds read low 0.999 | S. cerevisiae deletion strains, locus YMR263W, strain SAP30, active compounds read low 1 | S. cerevisiae deletion strains, locus YMR307W, strain GAS1, active compounds read low 0.987 | S. cerevisiae deletion strains, locus YNL067W, strain RPL9B, active compounds read low 1 | S. cerevisiae deletion strains, locus YNL128W, strain TEP1, active compounds read low 1.02 | S. cerevisiae deletion strains, locus YNL153C, strain GIM3, active compounds read low 0.996 | S. cerevisiae deletion strains, locus YNL233W, strain BNI4, active compounds read low 1.01 | S. cerevisiae deletion strains, locus YNL250W, strain rad50, active compounds read low 0.99 | S. cerevisiae deletion strains, locus YNL271C, strain bni1, active compounds read low 0.992 | S. cerevisiae deletion strains, locus YNL298W, strain CLA4, active compounds read low 0.986 | S. cerevisiae deletion strains, locus YNL307C, strain MCK1, active compounds read low 1.01 | S. cerevisiae deletion strains, locus YNL322C, strain KRE1, active compounds read low 1.01 | S. cerevisiae deletion strains, locus YNR052C, strain pop2, active compounds read low 1 | S. cerevisiae deletion strains, locus YOL006C, strain TOP1, active compounds read low 1.02 | S. cerevisiae deletion strains, locus YOL012C, strain htz1 0.933 | S. cerevisiae deletion strains, locus YOL147C, strain pex11, active compounds read low 0.996 | S. cerevisiae deletion strains, locus YOR061W, strain CKA2, active compounds read low 1.01 | S. cerevisiae deletion strains, locus YOR069W, strain VPS5, active compounds read low 1.01 | S. cerevisiae deletion strains, locus YOR136W, strain idh2, active compounds read low 1 | S. cerevisiae deletion strains, locus YOR144C, strain elg1, active compounds read low 0.996 | S. cerevisiae deletion strains, locus YOR184W, strain ser1, active compounds read low 1.02 | S. cerevisiae deletion strains, locus YOR316C, strain cot1, active compounds read low 1 | S. cerevisiae deletion strains, locus YPL055C, strain LGE1, active compounds read low 1.03 | S. cerevisiae deletion strains, locus YPL241C, strain CIN2, active compounds read low 1.01 | S. cerevisiae deletion strains, locus YPR119W, strain clb2, active compounds read low 1 | S. cerevisiae deletion strains, locus YPR141C, strain kar3, active compounds read low 0.996 | S. cerevisiae deletion strains, locus YPR163C, strain tif3, active compounds read low 0.996 | S. cerevisiae deletion strains, locus YPR167C, strain met16, active compounds read low 1.01 | S. cerevisiae deletion strains, strain wtn01, active compounds read low 0.997 | S. cerevisiae strains, strain wild type, active compounds read low 1.01
